PPARg SRC3 recr – PPARgamma agonists recruiting SRC-3 coactivator, primary screen, biochemical | biochemical PPARgamma/SRC-3 coactivator recruitment assay | activation, % at 8 µM | 200,000 compounds, 0.26% hits; in the data active = activation above about 23%;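 also: 0% = DMSO and 100% = reference agonist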
Target sequence (P37231 whole entry, looked up): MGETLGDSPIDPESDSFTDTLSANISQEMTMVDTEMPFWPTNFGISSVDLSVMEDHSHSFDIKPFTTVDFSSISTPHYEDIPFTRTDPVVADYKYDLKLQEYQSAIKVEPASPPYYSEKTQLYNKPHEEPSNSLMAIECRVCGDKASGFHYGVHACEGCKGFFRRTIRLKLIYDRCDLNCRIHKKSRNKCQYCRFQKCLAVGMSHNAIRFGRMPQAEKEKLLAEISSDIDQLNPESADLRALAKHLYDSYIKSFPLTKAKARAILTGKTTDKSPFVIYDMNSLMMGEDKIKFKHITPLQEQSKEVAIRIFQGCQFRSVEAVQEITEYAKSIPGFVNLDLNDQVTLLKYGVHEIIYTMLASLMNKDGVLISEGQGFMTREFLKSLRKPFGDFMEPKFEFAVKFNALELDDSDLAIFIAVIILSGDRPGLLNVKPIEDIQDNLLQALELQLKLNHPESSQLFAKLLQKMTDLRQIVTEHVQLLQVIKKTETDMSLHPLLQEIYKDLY
PPARg SRC1 recr – PPARgamma agonists recruiting SRC-1 coactivator, primary screen, biochemical; PPARgamma-SRC-1 coactivator recruitment biochemical assay; activation, % at 8 µM; 200,000 compounds, 0.41% hits; AID 631, 2007; in the data active = activation above about 19%;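 also: 0% = DMSO and 100% = reference agonist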
SRC1 TRFRET art – TR-FRET detection interference compounds, primary screen, artefact control for PPARgamma SRC-1 recruitment agonists, biochemical, TR-FRET emission ratio. TR-FRET detection artefact counter-screen; stronger effect = higher value. TR-FRET ratio at 8 µM. 99,000 compounds, 0.34% hits; in the data active = TR-FRET ratio above about 2300
PPARg SRC2 recr – agonists of PPARg-SRC-2 recruitment, primary screen, biochemical, HTS; PPARgamma LBD-SRC-2 recruitment; activation, % at 8 µM; 200,000 compounds, 0.34% hits; AID 1032, 2008; in the data active = activation above about 22%;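 also: 0% = vehicle and 100% = reference agonist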
TR-FRET SRC-2 ct – TR-FRET signal artefacts, primary screen, artefact control for PPARgamma SRC-2 agonist project, biochemical | AID 1049, 2008 | TR-FRET ratio at 8 µM | TR-FRET artefact counter-screen; stronger effect = higher value | 200,000 compounds, 0.4% hits
SRC3 TRFRET art – TR-FRET detection interference compounds, artefact control for PPARgamma SRC-3 recruitment agonists, biochemical, TR-FRET ratio | TR-FRET artefact counter-screen, PPARgamma/SRC-3 format; stronger effect = higher value | TR-FRET ratio at 8 µM | 99,000 compounds, 0.39% hits | AID 1048, 2008
The depositor's hits bear a star; . = no result shown. The list is not random: actives were taken first. Their share in the collection is about 0.84%. Rule as the data show it, unless noted: active = TR-FRET ratio above about 2000; inactive = the rest.

SMILES | PPARg SRC3 recr | PPARg SRC1 recr | SRC1 TRFRET art | PPARg SRC2 recr | TR-FRET SRC-2 ct | SRC3 TRFRET art
CN(C)c1ncc(C2=C(Cl)C(=O)C(N3CCCC3)=C(Cl)C2=O)s1 | -7.2 | 25.6* | . | 9.2 | 1624 | .
COc1ccccc1C(=O)NC(=S)/C=C1/N(C)c2ccccc2C1(C)C | 10.7 | 13.1 | 2384* | 17.1 | 1664 | 1894
CC1CCc2sc(C(=O)Nc3nnc(SCc4ccc(F)cc4)s3)cc2C1 (stereo unspecified) | 18.9 | 15.5 | . | 2.6 | 2241* | .
CSC1=NC2(CC(c3ccccc3)Oc3cc(O)ccc32)CC(C)(C)N1 (stereo unspecified) | 28.6* | 3.9 | . | 11.8 | 1633 | .
O=C(OC1CCCCC1)c1ccc2c(c1)C1C=CCC1C(C(=O)O)N2 (stereo unspecified) | 5.4 | 3.8 | 1642 | 19.2 | 2020* | 1554
CCO[C@@H]1OC(C(=O)O)=C[C@H](c2ccc(C(F)(F)F)cc2)[C@H]1CCCO | -2.4 | -11.3 | 1673 | -3.6 | 1330 | 1425
CC(C)Cc1nc(Cl)c(C#N)c2c1CCCC2 | 21.5 | -6.7 | 1692 | -6.5 | 1374 | 2298*
Cc1cc(=O)[nH]c2c1c(C)nn2C1CCCC1 | 4.1 | 7.2 | . | 73.5* | 4512* | .
COc1ccc2nc(C)cc(SCC(=O)Nc3c(C)cc(C)cc3C)c2c1 | 6.9 | 32.2* | . | 12.1 | 1613 | .
CCCCOc1ccc(C(=O)N/C(=C/C=C/c2ccccc2)C(=O)O)cc1 | 29.7* | 7.0 | 1951 | -0.2 | 1532 | 1452
C(=N\Nc1nc2ccccc2[nH]1)/c1ccncc1 | 9.3 | 15.8 | 1761 | 11.2 | 1937 | 1586
CCn1c2ccccc2c2cc(NC(=O)c3cc(OC)c(OC)c(OC)c3)ccc21 | 13.3 | 8.4 | . | 6.4 | 1668 | .
CCCC1=NN(C(=O)C(=O)Nc2ccc(Br)cc2)C(O)(C(F)(F)F)C1 (stereo unspecified) | -6.0 | -9.9 | 1737 | -12.5 | 1413 | 1452
CN(C)CCCN(C(=O)c1ccc2c(c1)CCCC2)c1nc2c(F)cccc2s1 | -2.6 | -0.3 | 1620 | 1.5 | 1385 | 1570
CCOC(=O)c1c(NC(=O)CSc2nc(C)cc(C)c2C#N)sc(C(C)=O)c1C | 10.5 | 6.4 | . | 62.5* | 3647* | .
CCOC(=O)Cn1c(=NC(=O)c2cc(-c3cccs3)nc3ccccc23)sc2cc(S(N)(=O)=O)ccc21 | 6.5 | 10.8 | 1942 | 6.7 | 1552 | 2342*
O=C(Nc1ccc2oc(-c3ccccc3)nc2c1)c1ccccc1F | -17.3 | 13.8 | . | 8.0 | 1684 | .
Cc1noc(C)c1COc1ccc(C(=O)OCC(N)=O)cc1 | 0.1 | 7.4 | 1852 | -0.6 | 1711 | 1648
Cc1ccc(-n2c(SCC(=O)Nc3cc(S(=O)(=O)N4CCOCC4)ccc3Cl)nc3ccccc3c2=O)cc1 | 0.5 | 1.2 | 1829 | -5.6 | 1481 | 1429
Cc1ccc(C(=O)C(C)OC(=O)c2n[nH]c(=O)c3ccccc23)cc1 (stereo unspecified) | 0.3 | -4.3 | . | 14.3 | 1669 | .
O=C1N=C(N2CCCC2C(=O)O)S/C1=C\c1ccco1 (stereo unspecified) | 3.3 | 5.2 | 1836 | 2.0 | 1700 | 1507
CCc1nnc(NC(=O)CSc2ncnc3c2oc2ccccc23)s1 | 5.2 | 85.8* | . | 11.1 | 1593 | .
Cc1ccc2nc(C)c3c(c2c1)COC3 | 1.5 | -0.8 | 1918 | 5.4 | 1537 | 1756
CCN1CCC2(CC1)N=C(c1ccc(F)cc1)C(=S)N2 | 2.6 | 5.9 | 1797 | 13.6 | 1979* | 1803
Cc1ccc(SCC(=O)NC(=O)NCc2ccccc2)c(C)c1 | 1.9 | 3.9 | 1797 | 6.9 | 1538 | 1467
SMILES | PPARg SRC3 recr | PPARg SRC1 recr | SRC1 TRFRET art | PPARg SRC2 recr | TR-FRET SRC-2 ct | SRC3 TRFRET art
CC(C)Cc1nnc(NC(=O)c2ccc([N+](=O)[O-])cc2)s1 | 0.7 | -2.3 | . | 4.7 | 1615 | .
COC(=O)c1cccnc1NC(=S)NNC(=O)c1ccccc1 | -1.5 | 3.2 | . | 0.8 | 1411 | .
O=c1c(-c2n[nH]c(=S)n2-c2ccccc2)cccn1Cc1cccc(Cl)c1 | 6.1 | 15.6 | 2294 | 12.5 | 1986* | 1865
CC/C(C)=N/NC(=O)c1[nH]c2ccc(C)cc2c1-c1ccccc1 | 0.9 | 5.0 | 2076 | 7.3 | 1988* | 1693
CSc1nsc(/C=C/Nc2ccc(F)cc2F)c1C#N | 4.6 | 19.8 | 2189 | 10.0 | 1928 | 2047
C=CCOc1cccc(C2C(C(=O)c3ccc(C)o3)=C(O)C(=O)N2Cc2ccncc2)c1 (stereo unspecified) | 22.9 | 13.1 | . | 15.8 | 2037* | .
Cc1cc(SC(C)C(=O)O)nc2ccccc12 (stereo unspecified) | 1.5 | 6.8 | 1775 | 2.4 | 1747 | 1737
CCn1c(C)nc2cc(C(=O)N/N=C(\C)c3ccc(OC)cc3O)ccc21 | 5.1 | 9.8 | 1865 | 12.7 | 1713 | 1685
CCOc1ccc(N=C2NN=C(c3cc(C)n(CC4CCCO4)c3C)CS2)cc1 (stereo unspecified) | 1.6 | 21.8* | 1953 | 2.5 | 1711 | 1828
N#Cc1cc2c(nc1SCc1cccc(Cl)c1)CCCCC2 | -2.4 | 17.5 | . | 17.0 | 1696 | .
Cn1c(C(=O)OCC(=O)NCc2ccco2)cc2sccc21 | -2.0 | -3.7 | . | 1.7 | 1382 | .
O=C(CN1C(=O)c2ccccc2S1(=O)=O)NC(Nc1ccccc1F)C(Cl)(Cl)Cl (stereo unspecified) | 0.6 | 7.7 | 1665 | -0.5 | 1477 | 1410
COc1ccc(Nc2nc(S(=O)(=O)c3ccc(C)cc3)c(Cl)s2)cc1 | 22.9* | 6.3 | 2100 | 3.4 | 1709 | 1860
Cc1cc(C)c(OCC(=O)N/N=C/c2ccc3c(c2)OCO3)c(C)c1 | 3.3 | 1.2 | 1803 | 5.5 | 1641 | 1730
CCCn1nnnc1NC(=O)COc1ccc(Br)cc1 | 4.4 | 4.1 | 1871 | 4.7 | 1638 | 1450
O=C(CCn1c(=S)oc2ccccc21)Nc1ccc(F)cc1 | 1.5 | 7.3 | 1871 | -0.1 | 1550 | 1616
CC(=O)Nc1ccc(Br)c2ccccc12 | 12.3 | 18.2 | 2333* | 20.0 | 2043* | 2311*
CN1CCS/C1=C\C=C1/SC(=S)N(CC(=O)O)C1=O | 8.7 | 24.4* | 2228 | 5.8 | 1733 | 1783
C=CCn1c(=NC(=O)c2cc(-c3cccs3)nc3ccccc23)sc2cc(S(N)(=O)=O)ccc21 | 3.2 | 6.7 | 1639 | 3.8 | 1739 | 2319*
Cc1ccc(-n2c(SCC(=O)Nc3cccc(S(=O)(=O)NC4=NCCCCC4)c3)nc3ccccc3c2=O)cc1 | 2.9 | -0.9 | 2001 | -0.9 | 2048* | 2355*

Source: PubChem BioAssay
